For 25 compounds, Potency and PLD induction results are on record in PubChem BioAssay (Tox21).

A number with no mark means an inactive call. Records with an inconclusive call do not appear. Active and inactive are the calls of the source. Unless noted, calls come from the whole dose curve; as a rule, active = well fitted curve in the direction sought with a large enough effect in the repeat runs; inconclusive = weak or mixed curves; inactive = no such curve, though single readings can be large; an effect the other way counts as inactive or inconclusive.

Assay [1] in a line: A CellTox Green Cytotoxicity Assay to monitor cytotoxicity in HepG2 cells - 8 hour (AID 1224890). Note: nearly all actives have a fitted effect of over 45% in size. Note: potency is the fitted concentration of half-maximal effect. The gist of the method: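 Read-out is fluorescence of a cyanine dye excluded from live cells that stains DNA of dead HepG2 cells, with signal proportional to cytotoxicity. Plates were read at 0, 8, 16, 24, 32 and 40 h after compound addition.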
The nature of assay [2]: qHTS assay to identify small molecule antagonists of the estrogen receptor alpha (ER-alpha) signaling pathway using the BG1 cell line in the presence of 0.1 nM 17-beta-estradiol - cell viability counter screen (AID 1259241). Note: nearly all actives have a fitted effect of over 40% in size. Note: potency is the fitted concentration of half-maximal effect. Put shortly:
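VM7Luc4E2, 4,000 cells/well, phenol red-free medium + 10% charcoal-stripped FBS; 24 hr plating; cpd + 0.1 nM E2 final, 22 hr 37C/5% CO2; CellTiter-Fluor 30 min, fluorescence.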
(In general: qHTS replaces the single test concentration by a dilution series.)

A short description of assay [3]: qHTS assay to identify small molecule antagonists of the androgen receptor (AR) signaling pathway using the MDA cell line in the presence of 0.5 nM R1881 - cell viability counter screen (AID 1259242). Note: nearly all actives have a fitted effect of over 45% in size. Note: potency is the fitted concentration of half-maximal effect. The gist of the method:
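Counter screen for cytotoxicity run in the same wells as the AR antagonist reporter screen: MDA-kb2 cells were treated 16 hr with test compounds and 0.5 nM R1881, then live-cell protease activity was measured by fluorescence.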

Assay [4] deals with Estrogen receptor (Homo sapiens) (UniProt P03372). Put plainly: qHTS assay to identify small molecule antagonists of the estrogen receptor alpha (ER-alpha) signaling pathway using the BG1 cell line in the presence of 0.1 nM 17-beta-estradiol (AID 1259244). Note: nearly all actives have a fitted effect of over 50% in size. Note: potency is the fitted concentration of half-maximal effect. The gist of the method:
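Cells: VM7Luc4E2, endogenous ER-alpha, 4x ERE-luc stable. Pre-culture 5 d, phenol red-free, charcoal-stripped FBS. Plated 24 h, compound + E2 0.1 nM final, 22 h 37C/5% CO2. Readout ONE-Glo luminescence.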

Assay [5] in a line: qHTS assay to identify small molecule phospholipidosis (PLD) inducers (AID 1259344; active = well fitted curve in the direction sought with a large enough effect; an effect the other way counts as inactive or inconclusive). The gist of the method: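 HepG2 cells grown on collagen I take up LipidTOX Red while exposed to compound for 24 h; after fixation they are imaged at 20x and pit metrics are extracted.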
Assay [6] can be described thus: qHTS assay to identify small molecule HDAC inhibitors - cell viability counter screen (AID 1259365). Note: series mostly up to about 92 µM; nearly all actives have a fitted effect of over 50% in size. Put shortly: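 Luminescence from CellTiter-Glo, developed 30min at room temperature, reports viability of wild-type HCT-116 cells treated 2hr with compounds at 37 C and 5% CO2 after overnight plating.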
Assay [7] is described as follows: qHTS assay to identify small molecule agonists of the sonic hedgehog signaling (Shh) pathway - cell viability counter screen (AID 1259366). Note: nearly all actives have a fitted effect of over 50% in size. Note: potency is the fitted concentration of half-maximal effect. Put shortly: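 Cytotoxicity counter screen run in the same wells as the Shh reporter assay. NIH/3T3 cells carrying a Gli1 response element–driven luciferase were treated with DMSO-dissolved compounds for 24hr, and live-cell protease activity was measured with CellTiter-Fluor.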

A short description of assay [8]: qHTS assay to identify small molecule antagonists of the sonic hedgehog signaling (Shh) pathway - cell viability counter screen (AID 1259367). Note: nearly all actives have a fitted effect of over 55% in size. The gist of the method:
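After a 4 hr settling period, 3T3 Gli1-Luc cells were treated with DMSO-dissolved chemicals and conditioned medium, kept 24 hr at 37C in 5% CO2, and assayed for viability by CellTiter-Fluor fluorescence following 1 hr reagent incubation.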

Assay [9] in a line: qHTS assay to identify small molecule HDAC inhibitors (AID 1259364). Note: top concentration of the series differs between compounds; nearly all actives have a fitted effect of over 45% in size. The gist of the method:
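Luminescence from a cell-permeant luminogenic class I/II HDAC substrate reports endogenous deacetylase activity in intact HCT-116 cells treated with compounds for 2 h.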
% is set by controls: 0 for no effect and ±100 for the full control effect.

Estrogen receptor (Homo sapiens), sequence (P03372 whole entry, looked up): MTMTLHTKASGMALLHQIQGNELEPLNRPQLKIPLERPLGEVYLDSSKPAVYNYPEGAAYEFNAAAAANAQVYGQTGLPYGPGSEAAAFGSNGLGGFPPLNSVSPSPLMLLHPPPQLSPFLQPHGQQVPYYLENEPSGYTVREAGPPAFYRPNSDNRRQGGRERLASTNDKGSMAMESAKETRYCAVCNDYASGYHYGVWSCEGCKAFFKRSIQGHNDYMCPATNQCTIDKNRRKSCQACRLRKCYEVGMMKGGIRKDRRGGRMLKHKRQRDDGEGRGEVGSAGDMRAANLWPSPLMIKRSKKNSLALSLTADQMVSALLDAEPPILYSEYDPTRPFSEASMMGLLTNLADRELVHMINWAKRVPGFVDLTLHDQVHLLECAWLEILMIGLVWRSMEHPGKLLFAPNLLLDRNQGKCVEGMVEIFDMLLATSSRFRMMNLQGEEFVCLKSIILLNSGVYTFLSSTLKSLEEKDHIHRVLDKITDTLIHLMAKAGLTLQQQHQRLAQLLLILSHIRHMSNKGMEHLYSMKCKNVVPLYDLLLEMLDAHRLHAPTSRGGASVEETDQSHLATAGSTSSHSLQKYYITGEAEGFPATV

Consider `CO[C@]1(NC(=O)CSC(F)F)C(=O)N2C(C(=O)O)=C(CSc3nnnn3CCO)CO[C@H]21`, for which the Potency result in assay [1], in assay [2], in assay [3], in assay [4], in [5] and in assay [6] was “inactive” in each case. Also, the Potency result in [7] and in [8] was “inactive” each time.
Take `CN(C)CCN1C(=O)c2ccccc2N(C)c2ccccc21`: the Potency entry in [1], in [2], in assay [3], in assay [4], in assay [5] and in [9] was “inactive” in each case. Moreover, the Potency entry in [7] and in [8] was “inactive” each time.
Consider `CCn1cc(C(=O)O)c(=O)c2cc(F)c(N3CCNCC3)cc21`, for which the Potency entry in [1], in assay [2], in assay [3], in assay [4], in assay [5] and in assay [9] was “inactive” in each case. The Potency result in assay [6], in [7] and in [8] was “inactive” each time.
Consider `O=C1C(=O)c2ccccc2C(O)=C1C1CCC(c2ccc(Cl)cc2)CC1` (stereo unspecified), for which the Potency result in assay [1], in assay [5], in assay [6], in [7] and in [8] was “inactive” each time. In addition, the values for the Potency in assay [2], in assay [3] and in assay [4] were 26.6 µM (active), 23.7 µM (active) and 26.6 µM (active), respectively.
Take `Nc1cccc2c1CN(C1CCC(=O)NC1=O)C2=O` (stereo unspecified): the Potency result in assay [1], in assay [2], in [3], in [4], in [5] and in [9] was “inactive” each time. Further, the Potency entry in [6], in assay [7] and in assay [8] was “inactive” each time.
With `CCCCN(CCCC)C(C(N)=O)c1ccc(OC)cc1` (stereo unspecified), the Potency result in assay [1], in assay [2], in [3], in assay [4], in assay [9] and in assay [6] was “inactive” each time. Further, the Potency entry in [7] and in [8] was “inactive” each time.
In the case of `CCOc1ccccc1O[C@H](c1ccccc1)[C@H]1CNCCO1`, the Potency entry in assay [1], in assay [2], in assay [3], in [4], in [5] and in [9] was “inactive” each time. Further, in assay [6], the Potency result is “inactive”.
As for `Cc1cccc(N(C)C(=S)Oc2ccc3c(c2)CCC3)c1`, the Potency entry in assay [1], in assay [2], in [3], in [4], in [9] and in assay [6] was “inactive” each time. Besides, the Potency result in [7] and in assay [8] was “inactive” throughout. Besides, the PLD induction in assay [5] is -4.02% [at 7.66 µM].
As to `C[C@]12CC[C@@H]3c4ccc(O)cc4CC[C@H]3[C@@H]1CC[C@@H]2OC(=O)CCC1CCCC1`, the Potency in assay [1] is 49 µM (active); in assay [7], 54.5 µM (active). Further, the Potency entry in assay [2], in assay [3], in assay [4], in assay [5], in assay [9] and in [6] was “inactive” each time. Moreover, the Potency entry in [8] is “inactive”.
For the compound `C=Cc1ccc(S(=O)(=O)O)cc1`, the Potency in assay [1] is 54.9 µM (active). Also, the Potency result in [2], in assay [3], in assay [4], in assay [5], in assay [9] and in assay [6] was “inactive” throughout. The Potency entry in assay [7] is “inactive”.
In the case of `CC(O)c1ccccc1` (stereo unspecified), the Potency result in [1], in assay [2], in [3], in [4], in assay [9] and in [6] was “inactive” each time. Moreover, the Potency entry in assay [7] and in assay [8] was “inactive” in each case.
Regarding `CC1(C)S[C@@H]2[C@H](NC(=O)C(c3ccccc3)S(=O)(=O)O)C(=O)N2[C@H]1C(=O)O` (stereo partly specified), the Potency entry in assay [1], in assay [2], in assay [3], in assay [4], in assay [5] and in [9] was “inactive” in each case. Moreover, the Potency entry in assay [6], in assay [7] and in assay [8] was “inactive” in each case.
Take `O=C(O)CCC(=O)C(=O)O`: the Potency result in [1], in assay [2], in [3], in assay [4], in [5] and in assay [9] was “inactive” in each case. Further, the Potency entry in [6], in [7] and in [8] was “inactive” each time.
Take `Cc1ccc(C(C)(C)O)cc1`: the Potency result in assay [1], in assay [2], in assay [3], in assay [4], in [9] and in assay [6] was “inactive” in each case. In addition, the Potency entry in assay [7] and in assay [8] was “inactive” in each case.
Turning to `CCN(CC)CCNC(=O)COc1ccc(OC)cc1`, the Potency result in [1], in assay [2], in assay [3], in [4], in assay [5] and in assay [9] was “inactive” in each case. The Potency entry in assay [6], in assay [7] and in assay [8] was “inactive” throughout.
On to `CCOC(=O)c1ccc(OCCN2C[C@H](O)[C@@H](O)[C@H](O)[C@H]2CO)cc1`, for which the Potency result in assay [1], in assay [2], in assay [3], in assay [4], in assay [5] and in [9] was “inactive” in each case. For the same compound, the Potency result in assay [6], in assay [7] and in [8] was “inactive” throughout.
As to `Nc1ncnc2c1ncn2[C@H]1CC[C@@H](CO)O1`, the Potency entry in [1], in assay [2], in [3], in [4], in assay [5] and in [9] was “inactive” throughout. Further, the Potency result in assay [6], in assay [7] and in [8] was “inactive” throughout.
On to `CC(=O)N/N=C/c1ccc([N+](=O)[O-])o1`, for which the Potency entry in assay [1], in assay [2], in assay [3], in assay [4], in assay [5] and in assay [9] was “inactive” throughout. Besides, the Potency entry in assay [6] and in [8] was “inactive” each time.
In the case of `CCC(C)COC(C)=O` (stereo unspecified), the Potency entry in assay [1], in assay [2], in assay [3], in [4], in assay [9] and in assay [6] was “inactive” throughout. Also, the Potency result in assay [7] and in [8] was “inactive” each time.
In the case of `CCOC(=O)C1=C(C)NC(C)=C(C(=O)OC)C1c1cccc(Cl)c1Cl` (stereo unspecified), the Potency result in assay [1], in [2], in [3], in assay [4], in assay [5] and in assay [9] was “inactive” throughout. Also, the Potency entry in assay [6], in assay [7] and in [8] was “inactive” throughout.
Take `CC(C)Nc1cccnc1N1CCN(C(=O)c2cc3cc(NS(C)(=O)=O)ccc3[nH]2)CC1`: the Potency result in assay [1], in [2], in assay [3], in assay [4], in [5] and in [9] was “inactive” in each case. Also, the Potency result in [6], in assay [7] and in [8] was “inactive” throughout.
For the compound `O=Cc1c2ccccc2c(Cl)c2ccccc12`, the Potency entry in assay [1], in [2], in assay [3], in assay [4], in assay [9] and in assay [6] was “inactive” in each case. The Potency result in assay [7] and in [8] was “inactive” each time.
Take `C=C1c2cccc(O)c2C(O)=C2C(=O)[C@]3(O)C(O)=C(C(N)=O)C(=O)[C@@H](N(C)C)[C@@H]3[C@@H](O)[C@H]12`: the Potency result in [1], in assay [2], in assay [3], in [4], in [5] and in assay [6] was “inactive” each time. Also, the Potency entry in assay [7] and in [8] was “inactive” in each case.
As for `C/C=C(/C(=C/C)c1ccc(O)cc1)c1ccc(O)cc1`, in assay [1], the Potency was 15.1 µM (active). Also, the Potency entry in assay [2], in assay [3], in [4], in [5], in [9] and in assay [6] was “inactive” each time. In assay [7], the Potency result is “inactive”.
Take `CC(C)C[C@H](NC(=O)[C@H](CCc1ccccc1)NC(=O)CN1CCOCC1)C(=O)N[C@@H](Cc1ccccc1)C(=O)N[C@@H](CC(C)C)C(=O)[C@@]1(C)CO1`: the Potency result in [1], in [2], in assay [5], in assay [9], in assay [6] and in assay [7] was “inactive” in each case. Further, the Potency result in [8] was “inactive”. For the same compound, the results for the Potency in assay [3] and in assay [4] were 16.8 µM (active) and 0.168 µM (active), respectively.
